In the supplement of paper PMC11732987, “Enantioselective OTUD7B fragment discovery through chemoproteomics screening and high-throughput optimisation” (Communications Chemistry, 2025):

Key:
Assay in all cases: log2 ratio of Biotin-Ahx-Ub-VS probe labelling (fragment/DMSO); higher = less target engagement (more negative = stronger competition), active = hit call of the paper (q ≤ 0.05, log2 ratio ≤ -1)
Conditions in all cases: compound concentration: 200 uM; treatment time: 3 h
[1] = target: T1, USP19 (UniProt O94966)
T1 sequence (whole entry): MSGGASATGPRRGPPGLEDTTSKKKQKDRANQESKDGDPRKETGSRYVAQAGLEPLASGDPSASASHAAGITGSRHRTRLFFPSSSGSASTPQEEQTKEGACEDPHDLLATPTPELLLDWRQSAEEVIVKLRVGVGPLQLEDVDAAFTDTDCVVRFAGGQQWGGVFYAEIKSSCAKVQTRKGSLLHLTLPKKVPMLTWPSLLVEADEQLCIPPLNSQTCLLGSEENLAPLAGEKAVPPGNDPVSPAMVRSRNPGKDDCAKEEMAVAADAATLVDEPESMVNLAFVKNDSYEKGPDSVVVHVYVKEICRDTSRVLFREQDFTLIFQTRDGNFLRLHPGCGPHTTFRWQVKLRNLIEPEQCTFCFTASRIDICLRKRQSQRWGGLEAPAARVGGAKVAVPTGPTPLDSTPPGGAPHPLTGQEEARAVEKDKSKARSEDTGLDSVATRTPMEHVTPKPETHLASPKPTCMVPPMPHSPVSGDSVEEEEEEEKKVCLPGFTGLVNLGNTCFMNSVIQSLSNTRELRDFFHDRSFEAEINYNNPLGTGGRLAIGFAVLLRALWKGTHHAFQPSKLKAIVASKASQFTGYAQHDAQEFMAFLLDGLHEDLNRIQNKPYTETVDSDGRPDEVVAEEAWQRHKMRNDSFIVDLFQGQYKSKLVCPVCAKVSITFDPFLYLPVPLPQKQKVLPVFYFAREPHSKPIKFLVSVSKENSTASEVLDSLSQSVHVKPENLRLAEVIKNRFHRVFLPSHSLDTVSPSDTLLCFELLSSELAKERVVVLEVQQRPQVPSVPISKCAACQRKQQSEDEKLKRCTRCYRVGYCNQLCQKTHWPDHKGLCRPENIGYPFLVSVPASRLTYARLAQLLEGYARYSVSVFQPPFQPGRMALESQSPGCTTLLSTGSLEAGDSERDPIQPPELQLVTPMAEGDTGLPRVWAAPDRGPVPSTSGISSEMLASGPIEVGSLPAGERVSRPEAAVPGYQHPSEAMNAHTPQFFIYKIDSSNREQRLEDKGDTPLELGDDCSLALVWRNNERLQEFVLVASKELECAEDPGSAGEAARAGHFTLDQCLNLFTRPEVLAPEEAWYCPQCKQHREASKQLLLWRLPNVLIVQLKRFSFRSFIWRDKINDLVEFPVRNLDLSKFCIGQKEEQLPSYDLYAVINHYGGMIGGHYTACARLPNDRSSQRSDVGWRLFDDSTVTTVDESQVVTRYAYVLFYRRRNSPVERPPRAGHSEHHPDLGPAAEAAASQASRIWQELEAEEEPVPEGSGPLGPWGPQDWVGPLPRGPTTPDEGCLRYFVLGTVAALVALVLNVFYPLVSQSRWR
Outline: (§1)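 HEK293T lysate, 495 µg per sample in Tris/CHAPS/IGEPAL buffer with protease inhibitors, was treated in triplicate with fragment at 200 µM or vehicle for 3 h and then with Biotin-Ahx-Ub-VS at 0.5 µM final for 1 h. Labelled DUBs were NeutrAvidin-enriched, digested with LysC and trypsin, and run by diaPASEF LC-MS/MS. Spectronaut label-free quantities were global-median-normalised, and values are average log2 fragment/vehicle ratios by unpaired t-test on proteins with ≥2 unique peptides.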

[2] = target: USP24 (UniProt Q9UPU5)
Outline: as §1

[3] = target: T2, USP25 (UniProt Q9UHP3)
T2 sequence (whole entry): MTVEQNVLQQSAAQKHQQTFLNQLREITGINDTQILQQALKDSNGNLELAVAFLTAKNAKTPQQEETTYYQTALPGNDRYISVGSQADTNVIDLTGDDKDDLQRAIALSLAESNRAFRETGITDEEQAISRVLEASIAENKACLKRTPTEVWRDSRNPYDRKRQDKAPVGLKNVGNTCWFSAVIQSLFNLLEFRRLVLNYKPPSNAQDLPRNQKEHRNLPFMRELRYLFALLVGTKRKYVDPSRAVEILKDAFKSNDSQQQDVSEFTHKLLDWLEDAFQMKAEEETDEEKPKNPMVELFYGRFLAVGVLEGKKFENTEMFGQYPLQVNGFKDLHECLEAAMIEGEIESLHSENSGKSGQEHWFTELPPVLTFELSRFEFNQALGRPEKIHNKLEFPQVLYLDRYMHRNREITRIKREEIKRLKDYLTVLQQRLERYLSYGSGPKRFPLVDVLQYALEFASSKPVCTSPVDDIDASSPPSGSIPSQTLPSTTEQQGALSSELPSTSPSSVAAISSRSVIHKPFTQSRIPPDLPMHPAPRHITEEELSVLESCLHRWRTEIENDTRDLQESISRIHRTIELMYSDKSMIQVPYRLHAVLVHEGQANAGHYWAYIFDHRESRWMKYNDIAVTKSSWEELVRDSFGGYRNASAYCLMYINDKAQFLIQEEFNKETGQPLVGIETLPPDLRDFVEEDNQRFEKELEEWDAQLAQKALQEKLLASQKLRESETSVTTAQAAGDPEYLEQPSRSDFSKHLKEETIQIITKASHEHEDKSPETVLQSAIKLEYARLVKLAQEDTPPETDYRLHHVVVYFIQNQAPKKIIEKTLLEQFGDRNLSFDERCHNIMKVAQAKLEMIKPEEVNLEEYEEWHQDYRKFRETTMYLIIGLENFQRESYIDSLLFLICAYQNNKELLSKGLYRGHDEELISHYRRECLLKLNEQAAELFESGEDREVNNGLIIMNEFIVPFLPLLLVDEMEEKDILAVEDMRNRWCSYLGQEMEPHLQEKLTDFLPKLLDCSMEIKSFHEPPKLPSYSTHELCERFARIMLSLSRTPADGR
Outline: as §1

[4] = target: T3, USP28 (UniProt Q96RU2)
T3 sequence (whole entry): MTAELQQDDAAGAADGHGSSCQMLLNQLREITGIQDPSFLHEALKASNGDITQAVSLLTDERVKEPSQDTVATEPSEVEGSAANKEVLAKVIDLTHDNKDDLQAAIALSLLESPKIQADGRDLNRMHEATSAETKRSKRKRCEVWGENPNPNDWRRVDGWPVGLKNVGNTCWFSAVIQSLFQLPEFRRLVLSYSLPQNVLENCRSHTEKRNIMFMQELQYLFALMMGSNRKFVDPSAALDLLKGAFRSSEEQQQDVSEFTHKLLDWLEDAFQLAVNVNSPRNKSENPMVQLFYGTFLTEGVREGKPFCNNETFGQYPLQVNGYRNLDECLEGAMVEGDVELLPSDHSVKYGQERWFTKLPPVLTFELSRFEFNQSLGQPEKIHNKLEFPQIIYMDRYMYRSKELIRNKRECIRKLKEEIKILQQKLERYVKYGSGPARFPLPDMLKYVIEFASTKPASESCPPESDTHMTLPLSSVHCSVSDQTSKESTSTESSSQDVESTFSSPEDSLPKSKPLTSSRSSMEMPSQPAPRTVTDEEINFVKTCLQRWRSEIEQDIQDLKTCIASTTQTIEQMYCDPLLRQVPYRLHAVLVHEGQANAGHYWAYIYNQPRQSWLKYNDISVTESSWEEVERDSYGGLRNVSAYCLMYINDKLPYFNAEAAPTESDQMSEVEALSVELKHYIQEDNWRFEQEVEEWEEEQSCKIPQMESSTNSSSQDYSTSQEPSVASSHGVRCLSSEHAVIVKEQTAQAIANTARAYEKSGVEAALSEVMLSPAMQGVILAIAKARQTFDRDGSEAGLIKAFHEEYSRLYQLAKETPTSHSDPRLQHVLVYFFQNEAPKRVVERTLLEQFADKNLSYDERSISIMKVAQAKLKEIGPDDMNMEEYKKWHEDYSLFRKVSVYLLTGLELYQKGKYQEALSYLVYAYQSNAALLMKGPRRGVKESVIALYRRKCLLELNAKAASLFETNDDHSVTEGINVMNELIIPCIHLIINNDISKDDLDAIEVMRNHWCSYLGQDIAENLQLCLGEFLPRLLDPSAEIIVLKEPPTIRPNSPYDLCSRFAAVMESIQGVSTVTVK
Outline: as §1

Measured: log2 ratio of Biotin-Ahx-Ub-VS probe labelling

Chain of USP24 (Q9UPU5 whole entry): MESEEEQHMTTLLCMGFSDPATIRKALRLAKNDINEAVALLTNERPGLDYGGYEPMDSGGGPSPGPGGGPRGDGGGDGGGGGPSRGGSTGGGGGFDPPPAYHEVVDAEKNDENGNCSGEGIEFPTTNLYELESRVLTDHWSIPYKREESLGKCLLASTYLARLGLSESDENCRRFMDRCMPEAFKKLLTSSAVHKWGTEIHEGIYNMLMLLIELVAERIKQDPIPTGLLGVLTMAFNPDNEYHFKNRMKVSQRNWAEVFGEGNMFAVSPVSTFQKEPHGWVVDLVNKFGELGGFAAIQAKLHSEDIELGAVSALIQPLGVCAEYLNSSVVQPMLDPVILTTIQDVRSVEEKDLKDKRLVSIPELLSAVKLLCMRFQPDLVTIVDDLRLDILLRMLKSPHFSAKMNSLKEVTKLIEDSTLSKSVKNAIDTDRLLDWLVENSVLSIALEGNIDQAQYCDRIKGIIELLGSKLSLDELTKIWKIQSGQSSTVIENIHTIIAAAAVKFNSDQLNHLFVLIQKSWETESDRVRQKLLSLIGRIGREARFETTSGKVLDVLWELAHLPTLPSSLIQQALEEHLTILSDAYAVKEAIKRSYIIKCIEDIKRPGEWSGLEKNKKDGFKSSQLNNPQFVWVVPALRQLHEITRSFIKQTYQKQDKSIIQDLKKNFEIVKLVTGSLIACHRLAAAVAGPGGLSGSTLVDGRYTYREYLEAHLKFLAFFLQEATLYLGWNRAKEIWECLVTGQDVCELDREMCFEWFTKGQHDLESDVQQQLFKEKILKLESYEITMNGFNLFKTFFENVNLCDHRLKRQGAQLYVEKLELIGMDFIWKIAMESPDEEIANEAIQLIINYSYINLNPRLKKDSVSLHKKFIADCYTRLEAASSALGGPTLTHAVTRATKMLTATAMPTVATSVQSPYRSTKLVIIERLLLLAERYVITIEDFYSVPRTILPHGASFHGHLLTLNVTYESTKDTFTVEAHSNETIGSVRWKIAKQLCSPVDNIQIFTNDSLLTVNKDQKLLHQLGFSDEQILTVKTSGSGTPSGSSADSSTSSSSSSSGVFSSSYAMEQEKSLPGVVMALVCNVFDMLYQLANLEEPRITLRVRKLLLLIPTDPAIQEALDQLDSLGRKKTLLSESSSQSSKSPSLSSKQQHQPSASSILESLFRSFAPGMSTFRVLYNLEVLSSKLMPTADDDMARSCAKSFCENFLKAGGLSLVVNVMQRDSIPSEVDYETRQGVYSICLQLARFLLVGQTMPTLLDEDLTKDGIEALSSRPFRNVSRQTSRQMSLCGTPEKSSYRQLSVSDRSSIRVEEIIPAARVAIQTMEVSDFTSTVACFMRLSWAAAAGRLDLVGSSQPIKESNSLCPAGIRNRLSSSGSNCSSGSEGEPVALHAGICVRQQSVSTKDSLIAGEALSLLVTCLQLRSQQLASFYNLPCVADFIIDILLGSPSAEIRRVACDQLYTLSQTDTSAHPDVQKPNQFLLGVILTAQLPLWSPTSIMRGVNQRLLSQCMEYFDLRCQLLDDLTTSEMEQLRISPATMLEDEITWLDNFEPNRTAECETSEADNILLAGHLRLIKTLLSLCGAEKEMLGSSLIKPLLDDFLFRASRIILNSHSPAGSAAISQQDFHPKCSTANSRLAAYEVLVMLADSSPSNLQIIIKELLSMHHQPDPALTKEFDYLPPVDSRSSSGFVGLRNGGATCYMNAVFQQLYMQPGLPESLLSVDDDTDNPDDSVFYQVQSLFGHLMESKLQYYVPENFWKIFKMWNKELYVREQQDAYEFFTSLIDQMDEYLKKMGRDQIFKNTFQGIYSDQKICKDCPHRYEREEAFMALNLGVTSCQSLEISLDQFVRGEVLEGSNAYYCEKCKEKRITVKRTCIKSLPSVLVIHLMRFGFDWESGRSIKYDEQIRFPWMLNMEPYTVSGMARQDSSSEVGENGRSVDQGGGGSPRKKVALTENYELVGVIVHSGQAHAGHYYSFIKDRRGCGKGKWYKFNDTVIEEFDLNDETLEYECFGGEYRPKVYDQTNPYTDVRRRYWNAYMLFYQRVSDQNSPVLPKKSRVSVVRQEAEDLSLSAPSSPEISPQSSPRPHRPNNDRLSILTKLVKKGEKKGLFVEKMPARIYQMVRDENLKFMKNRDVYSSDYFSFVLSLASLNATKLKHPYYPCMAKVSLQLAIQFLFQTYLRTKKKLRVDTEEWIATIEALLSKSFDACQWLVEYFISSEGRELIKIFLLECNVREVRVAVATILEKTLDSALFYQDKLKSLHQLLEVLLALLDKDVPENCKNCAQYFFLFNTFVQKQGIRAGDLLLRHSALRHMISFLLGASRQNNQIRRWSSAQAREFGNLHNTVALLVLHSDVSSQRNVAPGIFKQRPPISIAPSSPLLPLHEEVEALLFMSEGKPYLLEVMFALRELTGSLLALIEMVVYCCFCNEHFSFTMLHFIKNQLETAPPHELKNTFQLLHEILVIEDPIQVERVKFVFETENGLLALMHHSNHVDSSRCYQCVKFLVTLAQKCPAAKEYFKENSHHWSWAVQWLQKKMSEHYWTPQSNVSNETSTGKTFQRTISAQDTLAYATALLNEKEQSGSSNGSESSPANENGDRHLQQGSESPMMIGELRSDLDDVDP

O=C(CCl)N1CCN2C(=O)CCC2C1 (centres undefined)
inactive: [1] 0.0407 | [2] 0.14 | [3] -0.508 | [4] -0.38
